Screening data as filed in PubChem BioAssay.
L3MBTL1 inh = L3MBTL1 (human) inhibition; Q9Y468; AlphaScreen L3MBTL1–H3K9me1 peptide binding; Potency, µM (titrated, usually from 57.1 µM), inactives show top-dose activity, negative = inhibition, actives largely listed as inhibitors; 230,000 compounds, 0.66% hits; AID 485360; note: % is set by controls: 0 for no effect and ±100 for the full control effect; nearly all actives have a fitted effect of over 60% in size
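Read-out is AlphaScreen signal from streptavidin donor and nickel chelate acceptor beads (10 ug/mL final each) bridging L3MBTL1 (50 nM) and biotinylated K9-monomethylated H3(1-15) peptide (75 nM), after 30 min compound exposure at room temperature.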
HP1b binding inh = inhibitors of HP1-beta chromodomain binding to methylated histone tails | P83916 | AlphaScreen HP1-beta / biotin-H3K9me3 peptide binding | Potency, µM (series often up to 114 µM), for the others: top-dose activity change, negative = inhibition, usual class: inhibitors | 390,000 compounds, 0.56% hits; note: nearly all actives have a fitted effect of over 70% in size
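Compound inhibition of the preformed complex between 50 nM HP1-beta and 50 nM biotinylated H3K9me3 peptide was read by AlphaScreen. Buffer was PBS pH 7.4 with 0.01% Tween-20. Incubations ran 30 min at room temperature, with 10 ug/mL donor/acceptor beads.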
G9a block = blocks human histone lysine methyltransferase G9a | Q96KQ7 | G9a H3K9 monomethylation, AlphaScreen, 2 h | Potency, µM (doses to about 102 µM), without a hit: at the top dose activity, negative = inhibition, hits mostly inhibitors | 350,000 compounds, 8.8% hits; note: % is set by controls: 0 for no effect and ±100 for the full control effect; nearly all actives have a fitted effect of over 75% in size
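Step 1: enzyme (final 20 nM) with compound, 15 min RT. Step 2: substrate peptide 500 nM and SAM 20 uM, 2 h RT. Step 3: anti-H3K9me1 antibody and AlphaScreen beads, 10 min, then plate read.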
BAZ2B block = BAZ2B (human) inhibition; Q9UIF8; AID 504333; AlphaScreen BAZ2B-H3K14Ac peptide displacement; 360,000 compounds, 4.4% hits; Potency, µM (top dose mostly 114 µM), without a hit: at the top dose activity change, negative = inhibition, actives largely listed as inhibitors; note: % is set by controls: 0 for no effect and ±100 for the full control effect; nearly all actives have a fitted effect of over 60% in size
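BAZ2B (50 nM) with biotin-H3(5-23)K14Ac peptide (50 nM) in PBS pH 7.4, 0.01% Tween-20, preformed 30 min, then compound 30 min at room temperature; top concentration 110uM. AlphaScreen streptavidin donor/nickel chelate acceptor beads (10 ug/mL final), 20 min dark, signal read.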
JMJD2A Tudor = blocks the human JMJD2A Tudor domain | O75164 | AlphaScreen JMJD2A-Tudor / H3K4me3 peptide binding | Potency, µM (doses to about 114 µM), for inactives: at the highest dose activity change, negative = inhibition, actives largely listed as inhibitors | 390,000 compounds, 4.4% hits | AID 504339; note: % is set by controls: 0 for no effect and ±100 for the full control effect; nearly all actives have a fitted effect of over 50% in size
Target sequence (O75164 whole entry, looked up, the tested form may be a part): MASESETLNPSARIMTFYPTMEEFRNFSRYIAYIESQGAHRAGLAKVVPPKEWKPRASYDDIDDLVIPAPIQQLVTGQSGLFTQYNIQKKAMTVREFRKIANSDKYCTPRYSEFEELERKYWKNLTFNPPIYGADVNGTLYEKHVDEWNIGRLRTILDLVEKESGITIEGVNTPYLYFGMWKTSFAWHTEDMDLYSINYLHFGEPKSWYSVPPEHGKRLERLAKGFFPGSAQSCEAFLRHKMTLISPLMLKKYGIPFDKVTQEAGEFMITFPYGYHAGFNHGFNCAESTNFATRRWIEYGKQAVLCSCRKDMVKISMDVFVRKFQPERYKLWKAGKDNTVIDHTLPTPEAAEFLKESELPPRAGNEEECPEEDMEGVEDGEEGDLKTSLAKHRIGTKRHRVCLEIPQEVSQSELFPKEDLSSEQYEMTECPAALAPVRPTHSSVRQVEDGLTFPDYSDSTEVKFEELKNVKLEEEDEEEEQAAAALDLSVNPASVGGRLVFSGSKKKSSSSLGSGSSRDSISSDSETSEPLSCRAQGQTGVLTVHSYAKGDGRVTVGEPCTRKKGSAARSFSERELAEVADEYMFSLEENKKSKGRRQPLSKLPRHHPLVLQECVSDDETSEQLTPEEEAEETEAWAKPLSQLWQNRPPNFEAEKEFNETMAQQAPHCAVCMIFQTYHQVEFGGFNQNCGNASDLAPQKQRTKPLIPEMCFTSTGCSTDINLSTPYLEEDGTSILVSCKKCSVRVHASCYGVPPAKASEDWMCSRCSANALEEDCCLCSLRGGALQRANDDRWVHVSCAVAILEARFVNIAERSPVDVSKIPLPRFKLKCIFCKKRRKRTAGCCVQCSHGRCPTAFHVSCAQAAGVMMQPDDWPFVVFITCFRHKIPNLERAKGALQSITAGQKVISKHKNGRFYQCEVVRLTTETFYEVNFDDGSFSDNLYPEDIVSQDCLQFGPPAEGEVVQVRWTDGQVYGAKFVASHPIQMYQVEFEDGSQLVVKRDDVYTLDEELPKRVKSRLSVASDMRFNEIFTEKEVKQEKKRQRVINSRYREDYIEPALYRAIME
GLS inh = inhibitors of human glutaminase (GLS); O94925; GLS enzymatic activity, qHTS titration; Potency, µM (top dose mostly 45.5 µM), for the others: at the top dose activity change, negative = inhibition, usual class: inhibitors; 410,000 compounds, 0.21% hits; AID 624170; note: % is set by controls: 0 for no effect and ±100 for the full control effect
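Human kidney-isoform GLS in 45 mM KH2PO4 pH 8.2, 0.02% Tween-20, with compound, started with 1mM L-Glutamine (added stock). Glutamate oxidase/HRP/Amplex red coupled fluorescence read at start and after 30 min at RT.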
* marks the source's active call; other numbers are inactive results; ? = inconclusive; . = no result given; ! = a repeat was not active; [ ] = remark or other dose. Most compounds without a hit are left out; they make up all but 10% or so of the library. Calls come from the whole dose curve; as a rule, active = well fitted curve in the direction sought with a large enough effect; inconclusive = small, poorly fitted or top-dose-only effect, or another doubt; inactive = no such curve, though single readings can be large; an effect the other way counts as inactive or inconclusive. Potency is the fitted concentration of half-maximal effect.

SMILES | L3MBTL1 inh | HP1b binding inh | G9a block | BAZ2B block | JMJD2A Tudor | GLS inh
COC(=O)c1ccc(N2C(=O)CC(N3CCOCC3)C2=O)cc1 (stereo not given) | -1% | 32% | 79µM* | 11% | -9% | 3%
O=[N+]([O-])c1ccccc1N/N=C/c1cc2ccccc2nc1Cl | . | 1% | 50µM* | ? | ? | 4%
COc1cc(F)c(S(=O)(=O)N2CCN(S(=O)(=O)c3ccc(N)cc3)CC2)c(F)c1 | . | . | . | . | -6% | .
CCN1CCN(C(=O)c2cc(S(=O)(=O)Nc3ccc(S(C)(=O)=O)cc3)ccc2Cl)CC1 | 5% | 26% | 50µM* | -23% | -8% | -6%
COC(=O)c1ccccc1NC(=O)Cn1ncc2c(C)n(Cc3ccc(F)cc3)c(C)c2c1=O | . | 33% | 10%[59 µM] | -27% | -14% | 1%
Cc1cccc(OCCN2CCOCC2)c1C | . | 36% | ? | -16% | -3% | 0%
CC(=O)c1cccc(NC(=O)CCc2c(C)nc3c(-c4ccc(F)cc4)c(C)nn3c2C)c1 | . | 19% | -26%[59 µM] | -4% | -14% | -1%
CCOc1ccc(NC(=O)Cn2c(=O)n(CCc3ccccc3)c(=O)c3c4c(sc32)CN(C(C)=O)CC4)cc1 | . | 45% | 15%[59 µM] | 4% | 5% | -2%
CCOC(=O)COn1c(=O)c(-c2ccc(Cl)cc2)[n+]([O-])c2ccccc21 | . | 26% | 9% | 3% | -9% | 6%
Cc1ccc(Cl)c(OC(=O)c2ccc(N3CCOCC3)c([N+](=O)[O-])c2)c1 | -29% | ? | 28µM* | ? | ? | 13%
Cn1c(NCCCN2CCOCC2)nc2c1c(=O)n(Cc1ccc(Cl)c(Cl)c1)c(=O)n2C | . | -13% | -8%[2.33 µM] | ? | ? | -16%
CCOC(=O)C1CCN(Cc2c(O)ccc3ccccc23)CC1 | -14% | 28% | 3.5µM* | 13% | -4% | 18%
O=C(Nc1ccc(F)cc1F)c1ccc(-n2cnc3cccnc32)cc1 | . | 2% | -14%[59 µM] | -15% | -16% | -10%
Clc1ccc(-n2cnnn2)cc1 | 9% | 23% | 4% | 0% | -15% | 5%
COc1cccc(-c2nnc3n2N=C(c2c(OC)cccc2OC)CS3)c1 | . | . | . | . | -19% | .
O=c1c(-c2cccc(F)c2)nc2cncnc2n1-c1ccccc1 | . | . | -6%[12.7 µM] | . | . | .
CC(C)[C@H]1COC(c2cc(Cl)cc(Cl)c2)=N1 | . | . | 20% | . | . | .
COc1ccc(CNC(=O)c2cccc(N(C)C)c2)cc1 | 2%[11.4 µM] | 37% | 7.1µM* | ? | -29% | 41%
CSCCC(=O)Nc1nc(-c2ccccn2)cs1 | . | 9% | 8.9µM* | 20µM* | 89µM* | 1%
CCOCCCNCc1cccc(OCc2ccc(F)cc2)c1 | 7% | 39% | -14%[59 µM] | -7% | 6% | -8%
OCCCc1nc2n(n1)C(c1ccccc1)C=C(c1ccccc1)N2 (stereo not given) | . | 60% | 40µM* | -5% | -16% | -2%
CCOC(=O)Cc1csc(NC(=O)Cc2cccs2)n1 | ? | 5% | -6% | 50µM* | 45µM* | .
CCOC(=O)C1=C(O)/C(=C\c2ccc(CNS(=O)(=O)c3ccc(Br)cc3)o2)N=C1C | -9% | -28% | ? | -3% | 56µM* | -17%
O=S(=O)(Nc1nccs1)c1ccc(F)cc1 | 5% | 36% | . | -6% | -12% | 5%
COCCNC(=S)N/N=C(\C)c1ccccc1OC | 0% | 33% | 18%[59 µM] | -10% | -6% | -1%
SMILES | L3MBTL1 inh | HP1b binding inh | G9a block | BAZ2B block | JMJD2A Tudor | GLS inh
CN(/N=C/c1cc(Cl)cc(Cl)c1O)c1c(Cl)cccc1[N+](=O)[O-] | ? | ? | . | 10µM* | 40µM* | -4%
NC(=O)c1ccc(NC(=O)c2cncn2-c2ccccc2)cc1 | . | -4% | -28% | 3% | ? | ?
COC(=O)c1c(C)[nH]c(C)c1-c1ccc(C)cc1 | . | -17% | -13% | ? | -35% | -2%
COc1ccccc1N1CCN(Cc2nc(N)nc(Nc3ccccc3)n2)CC1 | -5% | 14% | 79µM* | -95% | 50µM* | 50%
O=C1c2cccnc2C(=O)N1CNc1ccc(Cl)cc1 | -9% | 26% | ? | 56µM* | -1% | 8%
COC(=O)c1cc(CC(=O)c2ccc(O)cc2O)c(C)o1 | -2% | 17% | 95%[59 µM] | ? | -13% | 21%
Cc1cccc(CSc2nc(=O)c3c(n2C)NC(=O)CC3c2cc(F)cc(F)c2)c1 (stereo not given) | . | 3% | 5%[59 µM] | -8% | -15% | -2%
COc1ccc(C)cc1NC(=O)NC1CCN(Cc2ccccc2)CC1 | -8% | 6% | 14µM* | 5% | -25% | 1%
Cc1ccc2c(nc3s/c(=C/c4cccs4)c(=O)n32)c1C | -4% | -13% | 7.9µM* | . | ? | 8%
CCN(CC)CCOC(=O)c1ccc(NC(=O)Cn2ncc3c2-c2cc(C)ccc2OC3)cc1 | . | 14% | 8%[59 µM] | -24% | -16% | 7%
CCOC(=O)c1cc(-c2ccc(C)o2)nn1CCC#N | -3% | 6% | 13µM* | -39% | -14% | 6%
COC(=O)Cc1[nH]n(-c2nc3ccccc3s2)c(=O)c1C(C)=Nc1ccc(C)cc1 | 1% | 26% | 14µM* | 40µM* | 35µM* | 8%
O=C(N/N=C/c1cc([N+](=O)[O-])ccc1Cl)c1cc(-c2ccccc2)nc2ccccc12 | . | 50% | 10%[12.7 µM] | -1% | 0% | -9%
CCc1ccc(NC(=O)CN2CCN(C3CCCCC3)C(=O)C2=O)cc1 | . | 17% | 0%[12.7 µM] | -17% | -8% | -5%
Cc1nn(Cc2ccc(Cl)cc2)c2sc(C(=O)O)cc12 | . | -1% | 1µM* | -20% | -23% | 23%
COc1cccc(NC(=O)CSc2nc(O)c(C)c(=O)n2-c2ccc(C)cc2)c1 | . | 0% | -3% | -20% | 79µM* | 4%
Cc1cc(C)c(S(=O)(=O)/N=C2/C=C(Sc3ncn[nH]3)C(=O)c3ccccc32)cc1C | ? | ? | 1.4µM* | 45µM* | ? | 9%
CCc1ccccc1NC(=O)Cn1c(=O)nc(-c2ccccc2)c2ccccc21 | . | 23% | 14%[59 µM] | -16% | -11% | -5%
